Assay [1] can be described thus: NCI Yeast Anticancer Drug Screen. Data for the rad50 strain (AID 155).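 Further: 0% = growth of vehicle-only cultures of the same strain.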 As to conditions: S. cerevisiae rad50 strain growth inhibition, stronger effect = higher value. An outline of the steps:
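Inhibition values express reduced yeast growth in compound-treated cultures relative to vehicle-treated controls.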

Assay [2] is described as follows: NCI Yeast Anticancer Drug Screen. Data for the mec2-1 strain (AID 157). The settings on record: S. cerevisiae mec2-1 strain, stronger effect = higher value. An outline of the steps: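 Using mec2-1 yeast: add compound, measure growth, express inhibition versus vehicle-treated cultures.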
The nature of assay [3]: NCI Yeast Anticancer Drug Screen. Data for the sgs1 mgt1 strain (AID 161).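 Further: 0% = growth of cultures given vehicle only.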 As to conditions: S. cerevisiae sgs1 mgt1 strain, stronger effect = higher value. A digest of the protocol:
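This yeast growth screen uses a strain with defined DNA-repair lesions; compound-treated growth is compared with vehicle-treated growth.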

Assay [4] can be described thus: NCI Yeast Anticancer Drug Screen. Data for the cln2 rad14 strain (AID 165).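 Further: 0% = growth equal to vehicle treated cultures.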 As to conditions: S. cerevisiae cln2 rad14 strain, stronger effect = higher value. A digest of the protocol:
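Yeast strain cln2 rad14, bearing defects in cell cycle control and DNA repair, serves as the test system; values reflect growth inhibition compared with vehicle.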

Assay [5] in a line: NCI Yeast Anticancer Drug Screen. Data for the bub3 strain (AID 167). The settings on record: S. cerevisiae bub3 mutant strain, stronger effect = higher value. A digest of the protocol:
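Steps: expose the mutant yeast strain to compound; grow alongside vehicle-treated cultures; measure growth; express inhibition against the vehicle cultures.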

Assay [6] in a line: NCI Yeast Anticancer Drug Screen. Data for the mlh1 rad18 strain (AID 175). The settings on record: S. cerevisiae mlh1 rad18 strain growth inhibition, stronger effect = higher value. A digest of the protocol:
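Steps: expose repair-defective yeast to compound; measure growth; express inhibition against vehicle-treated controls.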

The mark [7] stands for this setting: at 5.0 µM (retest, dose inferred, filed as 0.5).
[8] abbreviates: at 50.0 µM (retest, dose inferred, filed as 5.0).

This is part of a sample that, as a whole, favours compounds with a hit. Of some 79,000 tested, about 15% had one in any assay. Unmarked numbers belong to inactive results. Calls of active or inactive are those of the source. No stated cut-off is given here; in the data, active means growth inhibition above about 70%; inactive means the rest.

Consider `Brc1c2nc3ccccc3nc2n2ccc3ccccc3c12`, for which the growth inhibition in assay [1] (setting [7]) was -37%; in assay [1] (setting [8]), 59%; in assay [1] (at 50.0 µM) it was 47.8%; in assay [2] (setting [7]) it was -11%; in assay [2] (setting [8]), 86% (active); in assay [2] (at 50.0 µM), 43%. The growth inhibition was -18% in assay [3] (setting [7]); 78% (active) in assay [3] (setting [8]); 54.5% in assay [3] (at 50.0 µM); -14% in assay [4] (setting [7]); 83% (active) in assay [4] (setting [8]); 44.1% in assay [4] (at 50.0 µM). Also, the growth inhibition in assay [5] (setting [7]) is -37%; in assay [5] (setting [8]), 83% (active); in assay [5] (at 50.0 µM), 21%; in assay [6] (setting [7]) it was -38%; in assay [6] (setting [8]), 69%; in assay [6] (at 50.0 µM), 59.5%.
Regarding `NC(=O)N/N=C/C(O)C(O)C(O)C(O)CO` (stereo not given), the growth inhibition is 0% in assay [1] (setting [7]); 44% in assay [1] (setting [8]); 77.1% (active) in assay [1] (at 50.0 µM); -4% in assay [2] (setting [7]); 1% in assay [2] (setting [8]); 59.9% in assay [2] (at 50.0 µM). The growth inhibition in assay [3] (setting [7]) is -1%; in assay [3] (setting [8]), 16%; in assay [3] (at 50.0 µM), 35.5%; in assay [4] (setting [7]), 0%; in assay [4] (setting [8]), 26%; in assay [4] (at 50.0 µM) it was 6.55%. For the same compound, the growth inhibition in assay [5] (setting [7]) was -5%; in assay [5] (setting [8]), 7%; in assay [5] (at 50.0 µM), 36.1%; in assay [6] (setting [7]), -4%; in assay [6] (setting [8]), 20%; in assay [6] (at 50.0 µM) it was 19.7%.
In the case of `CCC[CH2][Sn]([CH2]CCC)([O]C(=O)c1cc(OC)c(OC)cc1OC)[O][Sn]([CH2]CCC)([CH2]CCC)[O]C(=O)c1cc(OC)c(OC)cc1OC`, the growth inhibition in assay [1] (setting [7]) is 94% (active); in assay [1] (setting [8]), 97% (active); in assay [1] (at 50.0 µM), 88.5% (active); in assay [2] (setting [7]), 96% (active); in assay [2] (setting [8]), 98% (active); in assay [2] (at 50.0 µM), 91% (active). In addition, the growth inhibition is 96% (active) in assay [3] (setting [7]); 99% (active) in assay [3] (setting [8]); 91.5% (active) in assay [3] (at 50.0 µM); 92% (active) in assay [4] (setting [7]); 98% (active) in assay [4] (setting [8]); 90.2% (active) in assay [4] (at 50.0 µM). For the same compound, the growth inhibition in assay [5] (setting [7]) is 97% (active); in assay [5] (setting [8]), 98% (active); in assay [5] (at 50.0 µM), 90.5% (active); in assay [6] (setting [7]), 96% (active); in assay [6] (setting [8]), 97% (active); in assay [6] (at 50.0 µM), 89% (active).
Regarding `CC1=C2CCC3C(CCC4(C)C(C(C)CCCC(C)C)CCC34)C2(C)CCC1=O` (stereo not given), the growth inhibition in assay [1] (setting [7]) is -11%; in assay [1] (setting [8]), -2%; in assay [1] (at 50.0 µM), 41%; in assay [2] (setting [7]), 1%; in assay [2] (setting [8]), -2%; in assay [2] (at 50.0 µM), 4.25%. The growth inhibition was 4% in assay [3] (setting [7]); -1% in assay [3] (setting [8]); 16.4% in assay [3] (at 50.0 µM); 6% in assay [4] (setting [7]); 3% in assay [4] (setting [8]); 18.4% in assay [4] (at 50.0 µM). Further, the growth inhibition was 1% in assay [5] (setting [7]); 5% in assay [5] (setting [8]); 4.1% in assay [5] (at 50.0 µM); 17% in assay [6] (setting [7]); 9% in assay [6] (setting [8]); 10.9% in assay [6] (at 50.0 µM).
As to `CCC[C@H]1[C@H](CCC)[C@@]2(OC(=O)C3=C2CCC=C3)[C@]12OC(=O)C1=C2CCC=C1`, the growth inhibition in assay [1] (setting [7]) was -2%; in assay [1] (setting [8]), 98% (active); in assay [1] (at 50.0 µM), 87.8% (active); in assay [2] (setting [7]) it was 2%; in assay [2] (setting [8]), 99% (active); in assay [2] (at 50.0 µM) it was 87.4% (active). The growth inhibition is 3% in assay [3] (setting [7]); 98% (active) in assay [3] (setting [8]); 92% (active) in assay [3] (at 50.0 µM); -7% in assay [4] (setting [7]); 99% (active) in assay [4] (setting [8]); 91.7% (active) in assay [4] (at 50.0 µM). The growth inhibition was 2% in assay [5] (setting [7]); 98% (active) in assay [5] (setting [8]); 89% (active) in assay [5] (at 50.0 µM); 1% in assay [6] (setting [7]); 98% (active) in assay [6] (setting [8]); 89.8% (active) in assay [6] (at 50.0 µM).
Turning to `O=[N+]([O-])C1=Cc2ccccc2S(=O)(=O)CC1`, the growth inhibition in assay [1] (setting [7]) is 6%; in assay [1] (setting [8]), 93% (active); in assay [1] (at 50.0 µM) it was 92.9% (active); in assay [2] (setting [7]) it was 14%; in assay [2] (setting [8]), 93% (active); in assay [2] (at 50.0 µM) it was 92.2% (active). In addition, the growth inhibition is 14% in assay [3] (setting [7]); 95% (active) in assay [3] (setting [8]); 92.7% (active) in assay [3] (at 50.0 µM); -8% in assay [4] (setting [7]); 83% (active) in assay [4] (setting [8]); 63.5% in assay [4] (at 50.0 µM). Also, the growth inhibition in assay [5] (setting [7]) is -24%; in assay [5] (setting [8]) it was 85% (active); in assay [5] (at 50.0 µM), 90.5% (active); in assay [6] (setting [7]), 21%; in assay [6] (setting [8]), 97% (active); in assay [6] (at 50.0 µM), 97.9% (active).
For `COc1ccc(C(=O)Nc2ccc(Cl)cc2)cc1`, the growth inhibition was -21% in assay [1] (setting [7]); -17% in assay [1] (setting [8]); 3.75% in assay [1] (at 50.0 µM); -26% in assay [2] (setting [7]); -12% in assay [2] (setting [8]); 1.85% in assay [2] (at 50.0 µM). Besides, the growth inhibition in assay [3] (setting [7]) is 0%; in assay [3] (setting [8]), 0%; in assay [3] (at 50.0 µM), 5.85%; in assay [4] (setting [7]) it was -7%; in assay [4] (setting [8]) it was 5%; in assay [4] (at 50.0 µM) it was 44.2%. Also, the growth inhibition in assay [5] (setting [7]) is -14%; in assay [5] (setting [8]), -6%; in assay [5] (at 50.0 µM), -8.95%; in assay [6] (setting [7]), -8%; in assay [6] (setting [8]) it was -11%; in assay [6] (at 50.0 µM) it was -23.3%.
Take `N#Cc1ncc(Cl)cc1[N+](=O)[O-]`: the growth inhibition in assay [1] (setting [7]) was 93% (active); in assay [1] (setting [8]), 98% (active); in assay [1] (at 50.0 µM), 99.5% (active); in assay [2] (setting [7]), 80% (active); in assay [2] (setting [8]), 99% (active); in assay [2] (at 50.0 µM) it was 99.7% (active). Moreover, the growth inhibition was 93% (active) in assay [3] (setting [7]); 99% (active) in assay [3] (setting [8]); 99.5% (active) in assay [3] (at 50.0 µM); 59% in assay [4] (setting [7]); 98% (active) in assay [4] (setting [8]); 99.2% (active) in assay [4] (at 50.0 µM). For the same compound, the growth inhibition in assay [5] (setting [7]) is 70% (active); in assay [5] (setting [8]), 98% (active); in assay [5] (at 50.0 µM) it was 99.6% (active); in assay [6] (setting [7]), 75% (active); in assay [6] (setting [8]) it was 98% (active); in assay [6] (at 50.0 µM), 99.5% (active).
Take `Nc1ccccc1/C=C/c1c[nH]c2ccccc12`: the growth inhibition in assay [1] (setting [7]) was 11%; in assay [1] (setting [8]), 97% (active); in assay [1] (at 50.0 µM), 91.6% (active); in assay [2] (setting [7]) it was 4%; in assay [2] (setting [8]), 98% (active); in assay [2] (at 50.0 µM), 97.5% (active). For the same compound, the growth inhibition in assay [3] (setting [7]) is 5%; in assay [3] (setting [8]), 98% (active); in assay [3] (at 50.0 µM) it was 53.2%; in assay [4] (setting [7]), -8%; in assay [4] (setting [8]), 98% (active); in assay [4] (at 50.0 µM) it was 95.6% (active). The growth inhibition in assay [5] (setting [7]) is 28%; in assay [5] (setting [8]) it was 97% (active); in assay [5] (at 50.0 µM), 97.7% (active); in assay [6] (setting [7]), 9%; in assay [6] (setting [8]) it was 98% (active); in assay [6] (at 50.0 µM) it was 97.3% (active).
`CCOC(=O)C(Cc1cn(S(=O)(=O)c2ccccc2)c2ccccc12)(NC(C)=O)C(=O)OCC`: the growth inhibition was -2% in assay [1] (setting [7]); 17% in assay [1] (setting [8]); 61.8% in assay [1] (at 50.0 µM); -11% in assay [2] (setting [7]); 14% in assay [2] (setting [8]); 17.3% in assay [2] (at 50.0 µM). Besides, the growth inhibition in assay [3] (setting [7]) was 8%; in assay [3] (setting [8]) it was 30%; in assay [3] (at 50.0 µM), 70% (active); in assay [4] (setting [7]), 15%; in assay [4] (setting [8]), 33%; in assay [4] (at 50.0 µM), -3.35%. Also, the growth inhibition was -9% in assay [5] (setting [7]); 21% in assay [5] (setting [8]); 67.7% in assay [5] (at 50.0 µM); 5% in assay [6] (setting [7]); 35% in assay [6] (setting [8]); 75.5% (active) in assay [6] (at 50.0 µM).
